# LDHA inh – LDHA (human) enzyme inhibition. purified LDHA, NADH/diaphorase-resazurin fluorescence; active compounds read low. P00338. hit rate 0.15% among 480,000. activity change, % (values are at about 110 or 230 µM). AID 1347041; in the data active = activity change below about -30%; inconclusive = mostly about -25% to -30%;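 also: plate controls were DMSO wells for no effect and wells without enzyme for full effect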
#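 Remaining NADH was detected by diaphorase (0.133 mg/mL) converting 37 µM resazurin to fluorescent resorufin, read at 0 and 20 minutes. The preceding 5-minute room-temperature reaction used 2 nM LDHA, 0.2 mM sodium pyruvate and 0.06 mM NADH at pH 7.4.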
# PI4K2A inh – inhibitors of human PI4K2A; hit rate 0.13% among 420,000; activity change, negative = inhibition, % at 76.9 µM; purified PI4K2A, ADP-Glo luminescence, 1 h; active compounds read low; AID 1346378; in the data active = activity change below about -50%; inconclusive = mostly about -30% to -49%;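 also: -100% = wells without enzyme as full effect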
#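 PI4K2A activity was measured by ADP-Glo luminescence: enzyme (4 ug/mL stock) and phosphatidylinositol (1.2 mM stock) in Tris pH 7.5/MgCl2/EGTA/Triton X-100 buffer were reacted with ATP (300 microM stock) for one hour at ambient temperature.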
# RGS4 inhibitor – blocks human RGS4-accelerated GTP hydrolysis; Potency, µM (highest dose often 114 µM), inactives show at the top dose activity change, negative = inhibition, most hits filed as inhibitors; P49798; Transcreener GDP fluorescence polarization, RGS4-accelerated GTP hydrolysis; hit rate 0.039% among 390,000; active = well fitted inhibition curve with a large enough effect; inconclusive = small, poorly fitted or top-dose-only effect; inactive = no such curve, though single readings can be large or run the other way; also: potency is read from the fitted curve at half-maximal effect; % is scaled to controls: 0 for no effect and ±100 for the full control effect; nearly all actives have a fitted effect of over 75% in size
# Target sequence (P49798 whole entry, looked up): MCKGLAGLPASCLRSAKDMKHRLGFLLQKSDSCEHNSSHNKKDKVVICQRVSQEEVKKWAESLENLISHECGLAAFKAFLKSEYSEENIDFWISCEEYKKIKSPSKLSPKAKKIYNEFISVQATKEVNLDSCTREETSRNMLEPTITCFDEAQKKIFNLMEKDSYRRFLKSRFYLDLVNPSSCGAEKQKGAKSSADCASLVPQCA
#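 MLSMR compounds (23 nl, pin-transferred) preincubated 10 min at room temperature with a 500nM (2x) first reagent, then RGS4 at 900nM (2x) plus Transcreener GDP mix added; fluorescence polarization (620/688 nm) read before and after 90 min at 30 °C.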
# D3 antag – D3 dopamine receptor (human) antagonism | max response, negative = inhibition, % | D3R cells, DiscoveRx beta-arrestin luminescence, antagonist mode; active compounds read low | AID 652054 | hit rate 2.5% among 360,000; in the data active = max response below about -50%; inconclusive = no clear call, values can overlap the other calls; also: % is scaled to controls: 0 for no effect and ±100 for the full control effect
# Target sequence (P35462 whole entry, looked up): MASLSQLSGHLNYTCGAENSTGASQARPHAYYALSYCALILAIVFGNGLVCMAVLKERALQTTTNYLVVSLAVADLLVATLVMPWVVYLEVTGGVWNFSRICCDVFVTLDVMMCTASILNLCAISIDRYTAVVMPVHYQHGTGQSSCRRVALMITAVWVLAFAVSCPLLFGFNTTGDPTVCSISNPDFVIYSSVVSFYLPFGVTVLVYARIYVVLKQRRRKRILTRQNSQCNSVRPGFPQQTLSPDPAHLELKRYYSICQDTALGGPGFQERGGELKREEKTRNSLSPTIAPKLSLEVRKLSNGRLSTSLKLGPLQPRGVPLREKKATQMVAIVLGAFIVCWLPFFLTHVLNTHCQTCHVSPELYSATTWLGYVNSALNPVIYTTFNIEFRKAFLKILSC
#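 Cells expressing the human receptor were seeded at 1500 cells/well, incubated overnight at 37 degrees C in 5% CO2, then exposed to library compounds with dopamine controls for 90 minutes at 37 degrees C before luminescent detection.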
# Akt phos inh – blocks phosphorylation of Akt; Neuro2A IGF-stimulated pAkt S473 HTRF, 20 min; active compounds read low; activity change, % for hits at 50 µM; hit rate 0.32% among 360,000; AID 651550; in the data active = activity change below about -80%; inconclusive = mostly about -51% to -80%; also: % is scaled to controls: 0 for no effect and ±100 for the full control effect
#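 Neuro2A cells (4,500/well, DMEM with 0.5% FBS) were treated with compound at a single 50 µM final concentration, stimulated with 6 nM IGF for 20 min at 37 °C, and lysed. Phospho-Akt Ser473 was read by HTRF as 665/615 ratio ×10^4.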
# DRD3 agonist – activates the human D3 dopamine receptor; AID 652048; max activation, %; D3R DiscoveRx beta-arrestin cells, luminescence, 90 min; P35462; hit rate 0.58% among 410,000; in the data active = max activation above about 30%; also: 0% is about no effect
#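 Agonist mode: compounds and dopamine controls were applied to plated cells for 90 min at 37 degrees C after an overnight attachment at 1500 cells/well. Luminescent read-out followed 30 - 60 minutes at room temperature with DiscoveRx detection reagent.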
# Numbers without * were called inactive; i = inactive; u = inconclusive; x = no result shown; ! = a repeat was not active; [ ] = another dose, or the depositor's remark. Shown are actives, neighbours in structure and some others; about 2.8% of the full set was active somewhere.
SMILES,LDHA inh,PI4K2A inh,RGS4 inhibitor,D3 antag,Akt phos inh,DRD3 agonist
O=C(O)c1ccc(Sc2nnc(-c3cccc(Br)c3)o2)c([N+](=O)[O-])c1,2,-5,-34%,-66*,i,-2
CCOC(=O)N1CCN(C(=O)c2ccc(Cn3c(=S)[nH]c4cc5c(cc4c3=O)OCO5)cc2)CC1,-5,4,-53%,15,i,85*
COC(=O)c1ccc(NC(=O)c2ccc(CNC(=O)OC(C)(C)C)cc2)cc1,-3,x,x,x,x,x
COc1ccc(C(=O)OCc2cc(=O)n3oc(C)cc3n2)cc1NC(=O)c1ccc(C(C)(C)C)cc1,3,x,x,x,x,x
O=c1c(-c2nc3ccccc3s2)cccn1Cc1ccc(Cl)cc1,-5,0,-49%,17,i,56*
CN1CCN(C(=O)C(C(=O)c2ccc(F)cc2)n2ccccc2=O)CC1 (stereo not drawn),-3,-3,-2%,-27,-99%*,0
Cc1ccc(OCCCC(=O)NCc2ccco2)cc1,4,-2,-14%,-30,i,22
Cc1cccc(OCC(=O)NC(CC(C)C)C(=O)N(C)C)c1 (stereo not drawn),-23,x,x,x,x,x
NC(=O)c1ccccc1N/C=C/C(=O)c1ccc(Cl)cc1,4,2,7%,-12,i,-11
CC1CCC(C(C)C)C(OC(=O)Cn2c(-c3ccc(F)cc3)[n+](C)c3ccccc32)C1 (stereo not drawn),-10,-1,1%,-72*,i,-14
CCSc1nnc(NC(=O)c2ccc(Br)s2)s1,-8,3,14%,39,-81%*,-2
Cc1nc(C#N)c(N/N=C/c2c(F)cccc2Cl)o1,-9,-1,-44%,-64*,i,-2
O=C(C#Cc1ccccc1)c1cccc([N+](=O)[O-])c1,1,21,u,-56*,i,-8
O=C(COc1ccc2c(c1)CCC2)Nc1ccccn1,-5,-62*,-5%,21,i,0
COc1ccc(OCCOC(=O)C2Cc3ccccc3C(=O)O2)cc1 (stereo not drawn),3,x,x,x,x,x
O=C(C1CCCCC1)N1CCCn2c1nc1ccccc12,-10,10,-11%,8,i,0
OCCn1c(-c2ccc3c(c2)OCO3)csc1=Nc1ccccc1,-1,-5,-30%,-70*,i,12
S=C(NCCc1ccccc1)NC1CCC(NC(=S)NCCc2ccccc2)CC1 (stereo not drawn),-6,1,1%,-6,i,4
O=C(Nc1ccc(C(=O)N2CCCCC2)cc1)c1ccccc1,-7,u,-15%,24,i,8
COc1ccc(-c2nc(-c3ccc(NC(=O)c4ccncc4)cc3)no2)cc1OC,1,-3,-1%,70,i,50*
Nc1nc(SCC(=O)NCc2ccc(F)cc2)n[nH]1,5,x,x,x,x,x
COc1cc(OC)nc(Nc2nc(C(N)c3ccccc3)cs2)n1 (stereo not drawn),-3,-2,x,11,i,3
Cc1cc(C)cc(-n2c(C)c(C)n3c4c(=O)[nH]c(=O)n(C)c4nc23)c1,-6,x,x,x,x,x
COc1cc2c(cc1NC(=O)c1cc(-c3cccnc3)nc3ccc(C)cc13)oc1ccccc12,4,-3,30%,16,i,56*
Cc1cc(NC(=O)C2CCCC2)n(-c2nc3ccccc3[nH]2)n1,-2,1,21%,u,i,34*
SMILES,LDHA inh,PI4K2A inh,RGS4 inhibitor,D3 antag,Akt phos inh,DRD3 agonist
CCCOP(=O)(c1ccc(N(C)C)cc1)C(O)c1cccnc1 (stereo not drawn),-5,-2,-6%,-8,i,30*
COc1ccnc(CSC(N)=Nc2ccc(F)cc2)c1,4,-30,-42%,-71*,u,-5
O=C(Nc1nnc(SCc2ccccc2)s1)c1cc2c(s1)CCCC2,-3,2,-26%,39,u,2
Nc1cccc(NC(=O)c2cccs2)c1,2,3,17%,18,i,1
COCCN(C(=O)c1ccco1)C(C(=O)NC1CCCC1)c1cccs1 (stereo not drawn),-4,-13,55%,-23,-92%*,-5
CCCCNC(=O)Nc1ccnn1C1CCCCC1,-4,-8,-5%,-76*,i,-7
COc1ccc(N=Nc2nc(-c3ccccc3)c(-c3ccccc3)[nH]2)cc1,2,6,-17%,u,i,-33
CN(C)CC(O)Cn1c2ccc(Br)cc2c2cc(Br)ccc21 (stereo not drawn),x,x,0.67µM*,x,x,x
CCc1cccc2c(C(=O)C(F)(F)F)cn(CCOc3ccccc3F)c12,-4,x,x,x,x,x
COc1ccc(-c2nc3cc(NC(=O)C(C)C)ccc3o2)cc1Cl,0,x,x,x,x,x
Cc1ccc(NC(=O)Cn2nc3ccc(S(=O)(=O)C(C)(C)C)nn3c2=O)cc1,-16,x,x,x,x,x
CSc1nc(N(CCO)CCO)c2sc3nc(-c4ccco4)c4c(c3c2n1)CCC4,2,-56*,-27%[11.4 µM],-7,i,2
O=c1c2ccc(F)cc2sn1-c1ccccc1,-13,-8,x,-14,i,-6
CCCCn1nnc(NC(=O)c2ccc(-c3cccc(Cl)c3)o2)n1,-4,-5,10%,-86*,i,-4
CO[C@H]1C=CO[C@@]2(C)Oc3c(C)c(O)c4c(O)c(c(C=NN5CCN(C)CC5)c(O)c4c3C2=O)NC(=O)C(C)=CC=C[C@H](C)[C@H](O)[C@@H](C)[C@@H](O)[C@@H](C)[C@H](OC(C)=O)[C@@H]1C,11,-17,-16%,-76*,i,-39
O=C(CC1NCCc2ccccc21)Nc1ccccc1 (stereo not drawn),-5,0,25%,-74*,i,-10
COc1ccc(OC)c(C(C)NC(=O)Cc2cccs2)c1 (stereo not drawn),1,x,x,x,x,x
Cc1cnc(CNC(=O)CC2C(=O)NCCN2Cc2ccccc2C(F)(F)F)cn1 (stereo not drawn),7,-61*,-6%,8,i,0
Cc1ccc2[nH]cc(CCNC(=O)c3cc(F)ccc3F)c2c1,-3,x,x,x,x,x
COc1cc2[nH]c(-c3ccc(C)cc3)cc(=O)c2cc1OC,-2,2,-32%,-112*,i,-68
N#CC(=C(\N)Sc1ccccc1N)/C(C#N)=C(/N)Sc1ccccc1N,x,2,9.5µM*,x,x,x
CCC(C)NCCOCCSc1ccc(Cl)cc1 (stereo not drawn),-10,12,23%,-78*,i,-10
O=C(O)COCCN1CCN(C(c2ccccc2)c2ccc(Cl)cc2)CC1 (stereo not drawn),-4,-7,3%[56.9 µM],x,i,x
CC(=O)Nc1cccc(-c2nn[nH]n2)c1,-4,2,5%,-4,i,0
Cc1ccc2nc3n(c(=O)c2c1)-c1cc2ccccc2cc1C(=O)NC3CC(C)C (stereo not drawn),3,-1,x,-14,i,2
N[C@@H](Cc1ccc(O)cc1)c1nnc([C@H](CO)NC(=O)C2CCNCC2)o1,-1,-1,3%,5,i,33*
O=C1C(=C(I)I)c2ccccc2-c2ccccc21,40,-58*,u,-100*,i,-35

# Assay outcomes from PubChem.
